Assay outcomes from PubChem BioAssay.
The list is not random: actives were taken first. Their share in the collection is about 3.5%.
FBW7 activator: FBW7 E3 ligase activators, primary screen, biochemical, AlphaScreen, human. AlphaScreen FBW7–phospho-cyclin E peptide binding, activator screen. normalized activity (activation), % at 26.1 µM. 0.13% of 650,000 active; in the data active = normalized activity above about 1.9%;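 also: purified mutant Fbw7 with reduced substrate affinity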
GPR151 ag: activators of human GPR151, primary screen, cell-based, PathHunter beta-arrestin, luminescence. PathHunter beta-arrestin GPR151 cells. activation, % at 11.2 µM. 1% of 650,000 active. AID 1508602, 2020; in the data active = activation above about 4.9%;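 also: 0% = median of compound wells and 100% = cells with positive control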
MITF primary: MITF inhibitors, primary screen, biochemical, AlphaScreen, human | Microphthalmia-associated transcription factor (Homo sapiens), O75030 | AlphaScreen MITF homodimerization, bead proximity signal | inhibition, % at 2.6 µM | 0.91% of 650,000 active; in the data active = inhibition above about 50%;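 also: 0% = vehicle wells with protein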
TEAD-YAP block: TEAD-YAP interaction inhibition, primary screen, TEAD-YAP interaction inhibitor project, luminescence, HEK-TIYL cells | AID 1259422, 2018 | inhibition, % at 9.12 µM | TEAD-Gal4/YAP UAS-luciferase luminescence | 1.4% of 640,000 active; in the data active = inhibition above about 32%;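 also: 0% = median of test compound wells and 100% = reference inhibitor wells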
GPR151 conf act: GPR151 activators, triplicate retest, confirmation, cell-based, PathHunter beta-arrestin, luminescence. GPR151 PathHunter beta-arrestin cells, 90 min; % of EA-reagent control over plate median. AID 1508609, 2020. activation, % at 11.2 µM. shares compounds with GPR151 ag. 6,700 tested, under 10 active;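 active = mean percent activation across replicates above the confirmation screen cutoff of 4.91%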
GPR119 ag: GPR119 activators in beta-arrestin cells, counter-screen for GPR151 activator project, cell-based, PathHunter beta-arrestin, luminescence, triplicate; shares compounds with GPR151 ag; activation, % at 11.2 µM; 0.3% of 6,700 active; 90 min; 0 = compound-well median, 100 = enzyme-acceptor control; AID 1508611, 2020;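 active = mean percent activation in the counterscreen above 29.09%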;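 also: counterscreen on off-target GPR119 to flag nonselective hits from the GPR151 activator screen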
Target sequence (Q8TDV5 whole entry, looked up): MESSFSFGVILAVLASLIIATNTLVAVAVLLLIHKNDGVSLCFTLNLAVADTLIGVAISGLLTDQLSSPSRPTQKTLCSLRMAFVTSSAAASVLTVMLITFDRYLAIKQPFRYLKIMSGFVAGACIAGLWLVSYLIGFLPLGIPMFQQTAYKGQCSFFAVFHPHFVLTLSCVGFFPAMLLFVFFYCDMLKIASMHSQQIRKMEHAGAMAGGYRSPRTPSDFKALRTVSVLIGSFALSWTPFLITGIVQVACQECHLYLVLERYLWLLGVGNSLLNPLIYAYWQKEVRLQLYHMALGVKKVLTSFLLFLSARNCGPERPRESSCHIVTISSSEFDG
Active calls of the source: *; nt = no result given; ! = not confirmed by another sample.

SMILES	FBW7 activator	GPR151 ag	MITF primary	TEAD-YAP block	GPR151 conf act	GPR119 ag
CCn1cc(Br)c(C(=O)Nc2cccc(SC)c2)n1	0	6.4*	-2	-25	0	-7
Nc1nonc1-c1noc(-c2ccccc2F)n1	0	-2	3	-41	nt	nt
Cc1cccc(Nc2nc3nonc3nc2Nc2ccc(I)cc2)c1C	0	0	8	13	nt	nt
CCOc1cccc2c1OC(c1ccccc1Cl)N1N=C(c3ccc(C)o3)CC21 (stereo unspecified)	0	-1	-5	-23	nt	nt
O=C(O)C1CCCN1C(=O)NC1CCCCC1 (stereo unspecified)	0	4.9*	12	0	0	1
CC1CCCC(NC(=O)c2ccc(CNS(=O)(=O)c3ccc(F)cc3)cc2)C1C (stereo unspecified)	0	6.3*	-3	-5	0	-10
CCOc1ccc(OCCCOc2ccc(C(=O)O)cc2)cc1	0	-1	-2	12	nt	nt
CNc1cc(N2CCN(S(=O)(=O)c3ccc4c(c3)CCCC4)CC2)ccc1[N+](=O)[O-]	0	13*	-5	4	-1	0
Cc1ccc(-n2[nH]c(C)c(C=Nc3cccc(C(=O)O)c3)c2=O)cc1	0	5.4*!	15	-12	0	0
COc1ccc(NC(=O)CNC(=O)c2cccc(C)c2)cc1	0	8.1*	-5	-8	1	5
O=C(c1cccnc1)N1CCN(Cc2ccc([N+](=O)[O-])cc2)CC1	0	0	-14	1	nt	nt
Cc1ccc(C(C)C)c(OC2=NS(=O)(=O)c3cc([N+](=O)[O-])ccc32)c1	0	13*	16	6	-1	-6
CN(c1ccc(F)cc1)S(=O)(=O)c1ccc2[nH]cc(C(=O)NCC3CCCO3)c(=O)c2c1 (stereo unspecified)	0	5.4*	-5	-1	0	0
COc1ccc(-c2noc(CN(C)Cc3ccncc3C)n2)c(OC)c1OC	0	15*	7	4	0	10
CCOC(=O)c1cc2c3c(c1)C1C=CCC1C(c1ccc(F)cc1)N3CC1CC=CC21 (stereo unspecified)	0	-2	6	5	nt	nt
Cn1c(=O)c2c(nc(NCCO)n2Cc2ccccc2F)n(C)c1=O	0	16*	22	25	-1	6
O=C1NC(=S)N/C1=C/c1ccc(-c2ccc(Cl)c([N+](=O)[O-])c2)o1	1	0	14	-4	nt	nt
CCCOc1ccc(N2C(=O)CC(NCC34CC5CC(CC(C5)C3)C4)C2=O)cc1 (stereo unspecified)	0	5.2*	1	5	-1	-11
C=CCn1c(SCC(N)=O)nnc1-c1ccc(Br)cc1	1	6.2*	19	0	-1	-11
O=C(CN1CC(=O)N2CCCC2C1=O)NCc1cccc(Cl)c1 (stereo unspecified)	0	10*	-3	-8	-1	-10
O=C(Nc1cccc(Cl)c1)N1CCN(c2ccc(Nc3cccnc3)nn2)CC1	0	6.1*	16	-4	1	1
CC(C)n1cnc2c(NCCO)nc(Nc3ccc(-n4ccnc4)cc3)nc21	0	5.4*	8	-1	-2	-10
C/C(=N\NC(=O)c1cccc(Cl)c1)C1CC1	0	8.9*	19	-54	2	14
Clc1cccc(N2CCN(Cc3ccco3)CC2)c1	0	-1	22	-13	nt	nt
Cc1cccn2c(=O)c3cc(C#N)c(=O)n(CCc4ccccc4)c3nc12	0	3	-2	-4	nt	nt
COc1cccc(-c2cnn3ccc(Nc4cc(OC)c(OC)c(OC)c4)nc23)c1	0	1	10	-3	nt	nt
O=C(NCC1CCCN(C/C=C/c2ccco2)C1)c1n[nH]c2ccccc12 (stereo unspecified)	0	1	-1	-4	nt	nt
